HT1080NT lethal: qHTS for induction of synthetic lethality in tumor cells producing 2HG: qHTS for the HT-1080-NT fibrosarcoma cell line. HT-1080-NT fibrosarcoma viability, CellTiter-Glo ATP luminescence, 48 h. Potency, µM (titrated, usually from 46.1 µM), usual class: cytotoxic. hit rate 1.6% among 360,000. AID 686970, 2013;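 note: NT is the 2HG producing partner of a matched IDH1 knockdown line; nearly all actives have a fitted effect of over 55% in size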
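HT-1080-NT; 750 cells/well; 5% FBS RPMI; 48 h compound, 37 degrees C; CellTiter-Glo luminescence; curve fitting and curve-class assignment.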
DT40 TDP1 CPT: qHTS for Inhibitors of human tyrosyl-DNA phosphodiesterase 1 (TDP1): qHTS in cells in presence of CPT; chicken DT40 Tdp1-/-;hTDP1 cells + 20 nM CPT, ATP luminescence, 48 h; Potency, µM (series often up to 46.2 µM), actives largely listed as inhibitors; hit rate 12% among 420,000; note: nearly all actives have a fitted effect of over 55% in size
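Cell growth measured by CellTiter-Glo luminescence after a minimum 48 h, 37 C compound exposure with 20 nM CPT in Tdp1-knockout DT40 cells stably expressing hTDP1, seeded 400/well; qHTS titration format.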
HT1080 IDH1KD tx: qHTS for induction of synthetic lethality in tumor cells producing 2HG: qHTS for the HT-1080-IDH1KD cell line; HT-1080 IDH1 knockdown viability, ATP luminescence, 48 h; Potency, µM (titrated, usually from 46.1 µM), most hits filed as cytotoxic; hit rate 2% among 360,000
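HT-1080-IDH1KD cells (IDH1 knocked down), 750/well in RPMI with 5% FBS, treated with compound 48 h at 37 degrees C. Viability by CellTiter-Glo luminescence, normalised to DMSO and no-cell wells; concentration-response curves classed.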
DT40 TDP1 no CPT: qHTS for Inhibitors of human tyrosyl-DNA phosphodiesterase 1 (TDP1): qHTS in cells in absence of CPT | DT40 Tdp1-/- hTDP1 cells, no CPT, ATP luminescence, 48 h | Potency, µM (doses to about 46.2 µM), most hits filed as inhibitors | hit rate 15% among 420,000 | AID 686978, 2013; note: nearly all actives have a fitted effect of over 55% in size
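Growth kinetics read by CellTiter-Glo luminescence after ≥48 hr at 37 °C. Cells: DT40 Tdp1-/- stably carrying human TDP1, 400 per well, compound exposure in the absence of CPT (DMSO vehicle).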
IL-1B inflam inh: qHTS for Inhibitors of Inflammasome Signaling: IL-1-beta AlphaLISA Primary Screen | activity change, % at 57.5 µM | AID 743279, 2014 | THP-1 LPS/ATP IL-1B secretion, AlphaLISA, 16 h; hits give low values | hit rate 4.7% among 360,000; in the data active = activity change below about -50%; inconclusive = mostly about -30% to -49%
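THP-1 cells pretreated 1 hr with compounds (up to 57.5 uM final), then stimulated with LPS (250 ng/mL final) plus ATP (1.25 mM final); secreted IL-1B measured by AlphaLISA after 16 hr, decreased signal indicating inhibition.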
Large screens that a line does not name were inactive. The list is not random: actives were taken first. Their share in the collection is about 19%. Unless noted, calls come from the whole dose curve; as a rule, active = well fitted curve in the direction sought with a large enough effect; inconclusive = small, poorly fitted or top-dose-only effect, or another doubt; inactive = no such curve, though single readings can be large; an effect the other way counts as inactive or inconclusive.

O=C(Nc1ccccc1C(=O)NC(Cc1ccccc1)C(=O)NC1CCCCCC1)c1ccccc1 (configuration not stated)	DT40 TDP1 CPT inconclusive, DT40 TDP1 no CPT 23.1µM
Cc1ccc(NC(=O)C2CCN(c3nc(C)cc(C)n3)CC2)cc1	DT40 TDP1 CPT inconclusive, DT40 TDP1 no CPT inconclusive
CCCCn1c(N)c(NCC)c(=O)[nH]c1=O	DT40 TDP1 CPT inconclusive, DT40 TDP1 no CPT 23.1µM
CN1C(=O)C(C)(C)c2cc(S(=O)(=O)N3CCC(C(=O)Nc4ccc(Cl)cc4)CC3)ccc21	none
CCC(C)N1CCNCC1 (configuration not stated)	none
CCCCN(C)c1c(C)nc2ccc(C(=O)NCc3ccc(OC)cc3)cn12	HT1080NT lethal inconclusive, DT40 TDP1 CPT 13µM, DT40 TDP1 no CPT 13µM, IL-1B inflam inh inconclusive
CSCCC(=O)Nc1cc(S(=O)(=O)N2CCOCC2)ccc1N1CCN(C)CC1	IL-1B inflam inh -72
N#Cc1ccc(Cl)cc1NC(=O)CN1C(=O)C(=O)N(CCC2=CCCCC2)C1=O	none
COc1ccc(C(=O)c2ccc(Cl)cc2)c2ccccc12	DT40 TDP1 CPT inconclusive, DT40 TDP1 no CPT inconclusive
COc1ccc(CCN2C(=O)CSC2=S)cc1OC	HT1080NT lethal inconclusive, DT40 TDP1 CPT 2.9µM, HT1080 IDH1KD tx 23µM, DT40 TDP1 no CPT 2.6µM, IL-1B inflam inh -73
O=C1[C@H](Cc2ccccc2)NCC=CC[C@@H](c2ccc(Cl)cc2)N1Cc1ccccc1	DT40 TDP1 CPT inconclusive, DT40 TDP1 no CPT 10.3µM, IL-1B inflam inh inconclusive
CCCCCC(=O)Nc1cc(S(=O)(=O)N2CCCCC2)ccc1N1CCCCC1	DT40 TDP1 CPT inconclusive, DT40 TDP1 no CPT 15µM
CCOc1ccc(Oc2c(C)oc3cc(O)ccc3c2=O)cc1	none
CC(=O)c1c(C)[nH]c(C(=O)OCc2c(F)cccc2Cl)c1C	DT40 TDP1 CPT inconclusive, DT40 TDP1 no CPT inconclusive
O=C(CN1CCN(S(=O)(=O)c2ccc3ccccc3c2)CC1)Nc1ccc(N2CCOCC2)cc1	none
O=C(NCc1cccc(Br)c1)c1ccc(NC(=O)N2CCCCc3ccccc32)cc1	DT40 TDP1 no CPT inconclusive (no result: HT1080NT lethal, HT1080 IDH1KD tx, IL-1B inflam inh)
O=C1S/C(=C\c2ccc(N3CCOCC3)o2)C(=O)N1Cc1c(F)cccc1Cl	HT1080NT lethal inconclusive, DT40 TDP1 CPT 7.31µM, HT1080 IDH1KD tx 3.55µM, DT40 TDP1 no CPT inconclusive
CCOC(=O)c1sc(NC(=O)CCN2CCN(C)CC2)c(C(=O)OCC)c1C	HT1080NT lethal 21µM, DT40 TDP1 CPT inconclusive, HT1080 IDH1KD tx inconclusive, DT40 TDP1 no CPT inconclusive
Cc1cc(C)cc(NC(=O)C(=O)NCC2CCCN2S(=O)(=O)c2cccs2)c1 (configuration not stated)	DT40 TDP1 CPT 7.31µM, DT40 TDP1 no CPT 10.3µM
Cc1cccn2c(=O)c3cc(C(=O)NC4CCCCC4C)n(C)c3nc12 (configuration not stated)	DT40 TDP1 no CPT inconclusive
COc1cc(CNc2nc(C)c(-c3ccn(CC4CCCN(C)C4)n3)s2)ccc1F (configuration not stated)	DT40 TDP1 no CPT 23µM (no result: HT1080NT lethal, HT1080 IDH1KD tx, IL-1B inflam inh)
CC(C)NS(=O)(=O)c1ccc2c(c1)NCC2	none
COC(=O)CCc1c(C)c(C(=O)c2cc(OC)c(OC)c(OC)c2)c2ccccn12	HT1080NT lethal inconclusive, DT40 TDP1 CPT inconclusive, HT1080 IDH1KD tx inconclusive, DT40 TDP1 no CPT inconclusive
CCNC(=O)NC(=O)C(C)OC(=O)CCCSc1nc2ccccc2s1 (configuration not stated)	none
O=C(NCC1CCCN1S(=O)(=O)c1cccs1)C(=O)Nc1ccc(F)cc1F (configuration not stated)	DT40 TDP1 CPT inconclusive, DT40 TDP1 no CPT inconclusive
CC(C)N1C(=S)SC2CS(=O)(=O)C=C21 (configuration not stated)	none
Cc1ccc2nc(-c3ccccc3)c(Cc3cccc(F)c3)n2c1	HT1080NT lethal inconclusive, DT40 TDP1 CPT inconclusive, HT1080 IDH1KD tx inconclusive, DT40 TDP1 no CPT 20.6µM
CN(C)c1ccc(/C=C2\SC(=O)N(CC(O)Cn3c4ccccc4c4ccccc43)C2=O)cc1 (configuration not stated)	DT40 TDP1 CPT inconclusive, HT1080 IDH1KD tx inconclusive, DT40 TDP1 no CPT inconclusive
COc1ccc(CCNC2CC(=O)N(CCc3ccccc3)C2=O)cc1OC (configuration not stated)	none
O=c1c2ccccc2nnn1CSc1nc2cc(Cl)ccc2c(=O)n1Cc1ccco1	none
CC1CCCN(c2c3c(nc4ccccc24)CCCC3)C1 (configuration not stated)	DT40 TDP1 CPT inconclusive, DT40 TDP1 no CPT inconclusive, IL-1B inflam inh -89
CCCCCCN1CCN(C2CN(Cc3cn(Cc4ccccc4)nn3)S(=O)(=O)C2)CC1 (configuration not stated)	DT40 TDP1 no CPT inconclusive
COc1ccc(OC)c(-c2nc3c(C)n[nH]c(=O)c3[nH]2)c1	HT1080NT lethal inconclusive, DT40 TDP1 CPT inconclusive, HT1080 IDH1KD tx inconclusive, DT40 TDP1 no CPT inconclusive
CC1CCN(C(=O)C2CCCN(S(=O)(=O)c3cccc4nsnc34)C2)CC1 (configuration not stated)	DT40 TDP1 CPT inconclusive
CC(=O)Nc1ccc(S(=O)(=O)N2CCN(c3ccc([N+](=O)[O-])cc3)CC2)cc1	DT40 TDP1 CPT 23µM, DT40 TDP1 no CPT 21µM
Cc1ccc(OCc2nnc(SCC(=O)c3ccccc3)n2Cc2ccco2)cc1	DT40 TDP1 CPT 23µM, DT40 TDP1 no CPT 18µM
Clc1ccc(C(Cn2ccnc2)OCc2c(Cl)cccc2Cl)c(Cl)c1 (configuration not stated)	HT1080NT lethal 16µM, DT40 TDP1 CPT inconclusive, HT1080 IDH1KD tx inconclusive, DT40 TDP1 no CPT inconclusive
COc1ccccc1CCC(=O)Nc1cc(S(=O)(=O)N2CCOCC2)ccc1N1CCCC1	DT40 TDP1 CPT inconclusive, DT40 TDP1 no CPT 29µM
CNc1c([N+](=O)[O-])ncn1C	none
COc1cc(CN(CCN(C)C)Cc2ccccc2)ccc1OCc1ccccc1	HT1080NT lethal 23µM, DT40 TDP1 CPT inconclusive, HT1080 IDH1KD tx 21µM, DT40 TDP1 no CPT 23µM, IL-1B inflam inh -63
COc1ccc(CCn2c(C)nc3c(c(=O)c4ccccc4n3C)c2=O)cc1	HT1080NT lethal inconclusive, DT40 TDP1 CPT inconclusive, HT1080 IDH1KD tx inconclusive, DT40 TDP1 no CPT 5.8µM
Cc1cc(S(=O)(=O)N2CCCC(N(C)CCc3ccccn3)C2)c(C)cc1Cl (configuration not stated)	DT40 TDP1 CPT 21µM, DT40 TDP1 no CPT 21µM, IL-1B inflam inh inconclusive

Bioassay records (PubChem)
